Laboratory results published in PubChem BioAssay (EPA / NIEHS).
Several values for one entry are separate records, joined by “and”; a condition that tells them apart may be missing. Identical values can stand only once. Results filed as inconclusive are left out. Where a structure was tested more than once in an assay, its records may differ in their call. Activity calls are given as the source filed them. How the source made its calls, unless noted: active means hit-call score of the fitted dose curve at least 0.9, where 1 is the maximum; inconclusive means response in the unintended direction; inactive means score below 0.9.

Legend:
[1] = ATG_VDRE_CIS: Attagene CIS-FACTORIAL HepG2 Assay for human Vitamin D Receptor Element (VDRE) (AID 2282968; active means hit-call score of the fitted dose curve at least 0.9, where 1 is the maximum; inactive means score below 0.9); details: HepG2 VDRE cis-reporter transcription, actives raise or lower the signal
How it was run: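 Readout is VDRE-driven reporter mRNA reflecting endogenous factor activity in human HepG2 cells, sampled 24 h post-dose. Quantification used labelled RT-PCR products separated by capillary electrophoresis; bidirectional analysis relative to DMSO.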

[2] = biological target: Nuclear receptor subfamily 1 group I member 3 (Homo sapiens) (UniProt Q14994); experiment: ATG_CAR_TRANS: Attagene TRANS-FACTORIAL HepG2 Assay for human Constitutive Androstane Receptor (CAR) (AID 2282969); details: HepG2 Attagene TRANS-FACTORIAL CAR reporter;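 further: activators raise reporter mRNA above DMSO so AC50 marks induction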
Sequence of Nuclear receptor subfamily 1 group I member 3 (Homo sapiens) (Q14994 whole entry, looked up, the tested form may be a part): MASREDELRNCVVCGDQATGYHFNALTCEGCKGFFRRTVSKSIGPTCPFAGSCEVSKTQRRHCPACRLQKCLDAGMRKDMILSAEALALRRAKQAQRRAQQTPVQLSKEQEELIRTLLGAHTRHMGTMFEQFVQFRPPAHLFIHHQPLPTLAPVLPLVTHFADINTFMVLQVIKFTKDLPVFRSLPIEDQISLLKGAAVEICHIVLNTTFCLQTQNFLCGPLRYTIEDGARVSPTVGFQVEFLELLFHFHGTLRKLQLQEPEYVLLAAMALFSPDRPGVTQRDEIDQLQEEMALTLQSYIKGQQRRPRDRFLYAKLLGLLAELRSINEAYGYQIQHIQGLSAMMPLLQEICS
How it was run: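 Signal is reporter mRNA induction relative to DMSO, measured 24 h after dosing by RT-PCR with fluorescent primer extension and capillary electrophoresis. Human HepG2 liver cells carried transiently transfected chimeric NR-Gal4/GAL4-UAS reporter constructs.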

[3] = biological target: Estrogen receptor (Homo sapiens) (UniProt P03372); experiment: ATG_ERa_TRANS: Attagene TRANS-FACTORIAL HepG2 Assay for human Estrogen Receptor alpha (ERa) (AID 2282970); details: HepG2 Attagene TRANS ERa GAL4 reporter, mRNA
Sequence of Estrogen receptor (Homo sapiens) (P03372 whole entry, looked up, the tested form may be a part): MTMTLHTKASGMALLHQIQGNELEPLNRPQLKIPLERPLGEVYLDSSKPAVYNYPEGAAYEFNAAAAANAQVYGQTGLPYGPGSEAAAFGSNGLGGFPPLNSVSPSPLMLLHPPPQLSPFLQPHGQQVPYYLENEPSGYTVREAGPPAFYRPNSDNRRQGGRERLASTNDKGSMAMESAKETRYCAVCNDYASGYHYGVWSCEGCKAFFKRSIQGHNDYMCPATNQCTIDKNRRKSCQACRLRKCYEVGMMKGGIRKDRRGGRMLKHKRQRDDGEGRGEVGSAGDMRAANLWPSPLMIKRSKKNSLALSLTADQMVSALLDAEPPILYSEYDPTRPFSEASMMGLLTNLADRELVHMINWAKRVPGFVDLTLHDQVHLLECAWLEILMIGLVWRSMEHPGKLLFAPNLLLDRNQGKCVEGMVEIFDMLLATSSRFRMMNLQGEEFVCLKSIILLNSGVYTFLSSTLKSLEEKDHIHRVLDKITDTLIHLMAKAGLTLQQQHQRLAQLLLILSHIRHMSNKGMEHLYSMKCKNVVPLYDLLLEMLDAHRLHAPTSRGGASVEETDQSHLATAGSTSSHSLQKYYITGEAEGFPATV
How it was run: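 Transfected HepG2 cells carrying GAL4-UAS-driven reporter units were dosed for 24 hours. Total RNA was reverse-transcribed, reporter sequences PCR-amplified, FAM-labelled, HpaI-digested and resolved by capillary electrophoresis. Increases over DMSO control defined activity.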

[4] = biological target: Steroid hormone receptor ERR1 (Homo sapiens) (UniProt P11474); experiment: ATG_ERRa_TRANS: Attagene TRANS-FACTORIAL HepG2 Assay for human Estrogen-Related Receptor alpha (ERRa) (AID 2282971); details: HepG2 Attagene TRANS reporter, ERRa transactivation
Sequence of Steroid hormone receptor ERR1 (Homo sapiens) (P11474 whole entry, looked up, the tested form may be a part): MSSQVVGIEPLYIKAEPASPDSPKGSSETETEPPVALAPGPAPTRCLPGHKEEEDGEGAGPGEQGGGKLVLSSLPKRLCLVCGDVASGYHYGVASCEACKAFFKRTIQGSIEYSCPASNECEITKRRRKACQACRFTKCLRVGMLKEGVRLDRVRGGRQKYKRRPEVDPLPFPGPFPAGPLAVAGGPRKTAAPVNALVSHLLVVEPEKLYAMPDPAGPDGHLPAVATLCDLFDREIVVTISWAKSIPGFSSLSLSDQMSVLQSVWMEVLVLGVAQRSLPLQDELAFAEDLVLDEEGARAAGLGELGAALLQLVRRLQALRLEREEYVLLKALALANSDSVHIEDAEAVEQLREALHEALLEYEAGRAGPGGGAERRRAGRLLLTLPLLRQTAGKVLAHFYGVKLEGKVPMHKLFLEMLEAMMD
How it was run: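 HepG2 cells were transiently transfected with multiple GAL4-UAS reporter units, then dosed with compound for 24 h. Total RNA was reverse-transcribed, reporter cDNA PCR-amplified and fluorescently labelled, and fragments resolved by capillary electrophoresis; induction was compared with DMSO.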

[5] = biological target: X-box-binding protein 1 (Homo sapiens) (UniProt P17861); experiment: ATG_Xbp1_CIS: Attagene CIS-FACTORIAL HepG2 Assay for human X-box Binding Protein 1 (XBP1) (AID 2282972; active means hit-call score of the fitted dose curve at least 0.9, where 1 is the maximum; inactive means score below 0.9); details: HepG2 XBP1 cis-element reporter, Attagene multiplex; actives raise or lower the signal
Sequence of X-box-binding protein 1 (Homo sapiens) (P17861 whole entry, looked up, the tested form may be a part): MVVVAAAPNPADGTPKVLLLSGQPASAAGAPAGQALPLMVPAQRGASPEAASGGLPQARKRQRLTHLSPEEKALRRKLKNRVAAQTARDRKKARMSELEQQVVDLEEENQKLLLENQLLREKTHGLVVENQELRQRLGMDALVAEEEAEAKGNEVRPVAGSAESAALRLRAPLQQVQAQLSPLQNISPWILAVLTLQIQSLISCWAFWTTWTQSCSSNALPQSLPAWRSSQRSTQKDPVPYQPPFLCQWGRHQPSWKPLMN
How it was run: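 Read-out: fluorescent reporter mRNA fragments resolved by capillary electrophoresis after RT-PCR. Human HepG2 liver cells carried transfected cis-promoter reporter units and were exposed to chemicals for 24 hours. Gain or loss of signal fitted relative to DMSO baseline.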

[6] = ATG_M_19_TRANS: Attagene TRANS-FACTORIAL HepG2 Assay for M19 Transcription Factor (Internal Marker) (AID 2282974); details: HepG2 Attagene TRANS-FACTORIAL M19 internal marker reporter
How it was run: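 24 h chemical exposure of transiently transfected HepG2 (MRTU library). RNA → oligo(dT) RT → PCR → 6-FAM labelling → HpaI cut → CE fluorescence. Positive-direction fit vs DMSO baseline; background internal-marker readout.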

[7] = ATG_GAL4_TRANS: Attagene TRANS-FACTORIAL HepG2 Assay for GAL4 (Internal Marker) (AID 2282976); details: HepG2 Attagene TRANS GAL4 internal marker reporter
How it was run: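 Fluorescence from capillary electrophoresis of labelled RT-PCR products quantifies reporter mRNA induction after 24 h dosing of HepG2 cells carrying transfected GAL4-UAS reporter transcription units. Vehicle DMSO serves as baseline.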

[8] = biological target: Estrogen-related receptor gamma (Homo sapiens) (UniProt P62508); experiment: ATG_ERRg_TRANS: Attagene TRANS-FACTORIAL HepG2 Assay for human Estrogen-Related Receptor gamma (ERRg) (AID 2282977); details: HepG2 Attagene TRANS reporter, ERRg transactivation;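 further: hits increase reporter signal over DMSO so potencies reflect activators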
Sequence of Estrogen-related receptor gamma (Homo sapiens) (P62508 whole entry, looked up, the tested form may be a part): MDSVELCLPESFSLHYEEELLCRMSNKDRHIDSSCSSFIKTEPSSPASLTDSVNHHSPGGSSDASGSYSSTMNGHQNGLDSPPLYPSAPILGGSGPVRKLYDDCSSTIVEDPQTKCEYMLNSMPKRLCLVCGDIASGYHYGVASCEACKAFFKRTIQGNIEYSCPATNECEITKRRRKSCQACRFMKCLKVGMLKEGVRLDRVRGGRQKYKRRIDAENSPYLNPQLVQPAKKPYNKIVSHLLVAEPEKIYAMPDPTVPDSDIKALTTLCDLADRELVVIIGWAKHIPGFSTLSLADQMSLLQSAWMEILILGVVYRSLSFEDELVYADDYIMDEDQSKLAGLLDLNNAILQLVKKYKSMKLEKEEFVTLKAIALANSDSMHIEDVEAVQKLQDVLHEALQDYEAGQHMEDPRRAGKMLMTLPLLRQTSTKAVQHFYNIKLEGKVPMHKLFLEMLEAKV
How it was run: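 Exogenous NR-Gal4 chimera activity measured as reporter transcript induction after 24 h in transiently transfected HepG2 cells. RNA reverse-transcribed, PCR-amplified, 6-FAM-labelled and resolved by capillary electrophoresis; increase over DMSO baseline.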

[9] = biological target: Glucocorticoid receptor (Homo sapiens) (UniProt P04150); experiment: ATG_GR_TRANS: Attagene TRANS-FACTORIAL HepG2 Assay for human Glucocorticoid Receptor (GR) (AID 2282978); details: HepG2 Attagene TRANS GR reporter, mRNA transcription;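 further: activators score as hits since higher reporter transcript over DMSO is fitted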
Sequence of Glucocorticoid receptor (Homo sapiens) (P04150 whole entry, looked up, the tested form may be a part): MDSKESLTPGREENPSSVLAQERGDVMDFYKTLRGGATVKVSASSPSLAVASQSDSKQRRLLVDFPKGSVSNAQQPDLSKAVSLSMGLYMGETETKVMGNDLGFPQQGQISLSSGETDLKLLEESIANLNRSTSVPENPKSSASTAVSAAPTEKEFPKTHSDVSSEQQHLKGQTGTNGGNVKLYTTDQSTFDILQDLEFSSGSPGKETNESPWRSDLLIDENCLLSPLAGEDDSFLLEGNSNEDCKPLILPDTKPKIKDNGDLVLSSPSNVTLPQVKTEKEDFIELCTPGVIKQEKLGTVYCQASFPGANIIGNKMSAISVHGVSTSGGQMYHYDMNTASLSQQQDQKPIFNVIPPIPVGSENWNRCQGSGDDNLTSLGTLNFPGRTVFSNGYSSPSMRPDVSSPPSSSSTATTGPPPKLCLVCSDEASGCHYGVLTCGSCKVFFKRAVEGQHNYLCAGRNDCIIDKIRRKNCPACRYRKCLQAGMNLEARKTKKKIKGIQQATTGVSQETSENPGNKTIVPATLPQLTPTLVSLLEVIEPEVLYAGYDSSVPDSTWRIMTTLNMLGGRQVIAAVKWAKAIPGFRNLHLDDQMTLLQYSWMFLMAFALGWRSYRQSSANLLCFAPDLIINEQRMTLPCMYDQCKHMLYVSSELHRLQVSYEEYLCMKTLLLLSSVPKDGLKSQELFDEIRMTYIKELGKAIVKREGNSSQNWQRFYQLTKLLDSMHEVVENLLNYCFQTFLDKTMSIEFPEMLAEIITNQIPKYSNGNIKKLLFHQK
How it was run: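 Transient MRTU transfection of HepG2 (GAL4-UAS reporters, exogenous NR-GAL4 chimeras), 24 h dosing. Readout: reporter transcript via RT-PCR + capillary electrophoresis fluorescence. Positive direction vs DMSO baseline.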

[10] = biological target: Bile acid receptor (Homo sapiens) (UniProt Q96RI1); experiment: ATG_FXR_TRANS: Attagene TRANS-FACTORIAL HepG2 Assay for Farnesoid X Receptor (FXR) (AID 2282979); details: HepG2 Attagene TRANS FXR-GAL4 reporter transcription;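 further: hits raise reporter mRNA above DMSO so AC50 marks FXR activation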
Sequence of Bile acid receptor (Homo sapiens) (Q96RI1 whole entry, looked up, the tested form may be a part): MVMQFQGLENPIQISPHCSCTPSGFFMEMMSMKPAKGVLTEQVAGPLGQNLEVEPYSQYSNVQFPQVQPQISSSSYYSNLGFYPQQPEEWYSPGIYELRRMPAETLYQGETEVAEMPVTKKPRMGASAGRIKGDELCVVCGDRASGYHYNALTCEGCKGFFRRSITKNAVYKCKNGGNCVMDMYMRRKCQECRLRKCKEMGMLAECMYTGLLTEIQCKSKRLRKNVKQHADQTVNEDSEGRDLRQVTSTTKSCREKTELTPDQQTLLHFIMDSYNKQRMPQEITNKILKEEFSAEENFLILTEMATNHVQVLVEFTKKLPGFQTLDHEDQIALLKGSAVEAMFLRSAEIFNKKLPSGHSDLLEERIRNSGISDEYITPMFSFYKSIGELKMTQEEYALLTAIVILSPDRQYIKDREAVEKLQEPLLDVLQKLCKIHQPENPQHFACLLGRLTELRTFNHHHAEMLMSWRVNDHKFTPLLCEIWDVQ
How it was run: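 Chimeric FXR-GAL4 activity in transiently transfected human HepG2 liver cells is scored as induction of reporter mRNA after 24 h of dosing. Detection uses RT-PCR with fluorescent labelling and capillary electrophoresis, with DMSO serving as baseline.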

Measured: AC50

CN(CCO)S(=O)(=O)C(F)(F)C(F)(F)C(F)(F)C(F)(F)C(F)(F)C(F)(F)C(F)(F)C(F)(F)F
not listed: [10]
inactive: all other assays above

FC(OC(F)(F)C(F)(F)C(F)(F)F)C(F)(F)F (stereo not drawn)
inactive: all assays above

CC1=CC(=O)c2ccccc2C1=O
not listed: [7] | [9] | [10]
inactive: all other assays above

CCCCCc1ccc(O)cc1
active: [3] 1.6 µM
inactive: [1] | [2] | [5]

Cc1cc(=O)oc2cc(O)ccc12
active: [1] 36 µM | [3] 50.6 µM and 53.8 µM
inactive: [1] | [2] | [5] | [6]

CCOCCOCC
inactive: [1] | [2] | [3] | [5]

c1cc2cccc3c4cccc5cccc(c(c1)c23)c54
not listed: [6] | [7] | [10]
inactive: all other assays above

CCO[Si](CCC1CCC2OC2C1)(OCC)OCC (stereo not drawn)
not listed: [4]
inactive: all other assays above

C[N+](C)(CCCNS(=O)(=O)CCC(F)(F)C(F)(F)C(F)(F)C(F)(F)C(F)(F)C(F)(F)F)CC(=O)[O-]
active: [3] 0.0373 µM
not listed: [6] | [7]
inactive: all other assays above

CCC(C)c1ccccc1O (stereo not drawn)
active: [1] 74.6 µM
inactive: [1] | [2] | [5] | [6] | [7] | [8] | [9]

O=C(Nc1cccc([N+](=O)[O-])c1)c1cc2ccccc2cc1O
not listed: [7] | [9]
inactive: all other assays above

O=C(CC(=O)C(F)(F)C(F)(F)C(F)(F)F)c1cccs1
active: [1] 11 µM | [5] 8.17 µM and 32.9 µM
inactive: [1] | [3] | [4] | [6] | [8] | [9]

O=S(=O)(O)C(F)(F)C(F)(F)C(F)(F)C(F)(F)C(F)(F)C(F)(F)C(F)(F)C(F)(F)C(F)(F)C(F)(F)F
not listed: [10]
inactive: all other assays above

Cc1cncc(C)c1
not listed: [7] | [9] | [10]
inactive: all other assays above

CC(C)(O)C(=O)c1ccccc1
not listed: [7]
inactive: all other assays above

CCCCCCCCCCCC[N+](C)(C)Cc1ccccc1
active: [1] 13.2 µM | [5] 11.1 µM | [6] 168 µM
inactive: [1] | [5] | [6] | [9]

C/C=C/C(=O)C1=C(C)CCCC1(C)C
active: [1] 7.43 µM | [5] 34.6 µM
not listed: [6]
inactive: all other assays above

CCCCCCCCCCCC[N+](C)(C)CCCCCCCCCCCC
active: [1] 8.42 µM
not listed: [6] | [7] | [10]
inactive: all other assays above

C[C@]12CC[C@@H]3c4ccc(O)cc4CC[C@H]3[C@@H]1C[C@@H](O)[C@@H]2O
active: [1] 27.1 µM
inactive: [1] | [5] | [6] | [7] | [9]

C=CC(=C)CC/C=C(\C)CCC=C(C)C
active: [1] 6.84 µM
not listed: [9] | [10]
inactive: all other assays above

C=Cc1ccc(O)c(OC)c1
inactive: [2] | [3] | [5] | [6] | [7]
active: [1] 44.7 µM

Nc1ccc(O)c(C(=O)O)c1
active: [3] 44.6 µM
not listed: [7] | [8] | [10]
inactive: all other assays above

COc1cccc(O)c1
inactive: [1] | [2] | [3] | [5] | [6] | [7]

O=C1c2ccccc2C(=O)c2c(O)c(O)cc(O)c21
active: [3] 4.9 µM
inactive: all other assays above

O=c1cc(-c2ccccc2)oc2ccc3ccccc3c12
active: [3] 2.05 µM
inactive: [1] | [2] | [3] | [5] | [6] | [8]

O=C(O)c1cccc(C(=O)O)n1
not listed: [6] | [10]
inactive: all other assays above

C=C(c1ccc(C(=O)O)cc1)c1cc2c(cc1C)C(C)(C)CCC2(C)C
inactive: [1] | [3] | [4] | [5] | [6] | [9]
active: [1] 2.11 µM | [3] 31.2 µM | [5] 16.9 µM
